Where “and” joins values, the source holds several entries; their conditions need not be identical. Identical values can stand only once. About 79,000 compounds went through this panel and 15% of them were active in at least one assay; those are over-represented in the sample as a whole. A number with no mark means an inactive call. Calls of active or inactive are those of the source. Rule as the data show it: active = growth inhibition above about 70%; inactive = the rest.
How the values were obtained:
[1] = NCI Yeast Anticancer Drug Screen. Data for the rad50 strain (AID 155);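 also: 0% = growth of vehicle-only cultures of the same strain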; settings: S. cerevisiae rad50 strain growth inhibition, stronger effect = higher value; at 50.0 µM unless noted
Procedure, shortened: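 DNA repair mutant yeast, compound exposure, growth read-out; inhibition is taken relative to vehicle.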

[2] = NCI Yeast Anticancer Drug Screen. Data for the mec2-1 strain (AID 157); settings: S. cerevisiae mec2-1 strain, stronger effect = higher value; at 50.0 µM unless noted
Procedure, shortened: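 Yeast mec2-1 mutant treated with compound. Readout: growth inhibition vs vehicle controls.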

[3] = NCI Yeast Anticancer Drug Screen. Data for the sgs1 mgt1 strain (AID 161);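 also: 0% = growth of cultures given vehicle only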; settings: S. cerevisiae sgs1 mgt1 strain, stronger effect = higher value; at 50.0 µM unless noted
Procedure, shortened: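 Test agents were incubated with a DNA-repair-mutant yeast strain. Growth was then read and compared against vehicle-treated controls.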

[4] = NCI Yeast Anticancer Drug Screen. Data for the cln2 rad14 strain (AID 165);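 also: 0% = growth equal to vehicle treated cultures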; settings: S. cerevisiae cln2 rad14 strain, stronger effect = higher value; at 50.0 µM unless noted
Procedure, shortened: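 cln2 rad14 yeast strain; compound exposure; growth inhibition read vs vehicle controls.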

[5] = NCI Yeast Anticancer Drug Screen. Data for the bub3 strain (AID 167); settings: S. cerevisiae bub3 mutant strain, stronger effect = higher value; at 50.0 µM unless noted
Procedure, shortened: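 In this screen, a yeast mutant lacking normal mitotic checkpoint function is challenged with compound. Relative growth versus vehicle gives the inhibition value.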

[6] = NCI Yeast Anticancer Drug Screen. Data for the mlh1 rad18 strain (AID 175); settings: S. cerevisiae mlh1 rad18 strain growth inhibition, stronger effect = higher value; at 50.0 µM unless noted
Procedure, shortened: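 Yeast w/ defined DNA-repair lesions; compound exposure; growth vs vehicle controls → % inhibition.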

| Compound | growth inhibition [1] | growth inhibition [2] | growth inhibition [3] | growth inhibition [4] | growth inhibition [5] | growth inhibition [6] |
| --- | --- | --- | --- | --- | --- | --- |
| CCCCCCCCCCCCCCCCCCCCCCCCCCBr | 0.85% | 0.8% | 9.7% | -9.95% | 10.4% | 11.7% |
| CCCCN1CC(=O)N2CCCC(c3ccccc3)N2C(=O)C1 (stereo not given) | 7.55% | -0.95% | 17.6% | 15.4% | 10.5% | -3.5% |
| CN(C)c1ccc(-c2c3ccccc3nc3ccccc23)cc1 | -19.4% and -12.1% | 9.35% and -6.05% | 14.2% and -14.2% | 0.05% and -26.1% | 9.95% and -16.1% | -4.7% and 5.8% |
| Cc1ccc(C(CC(=O)C(C)(C)CN2CCCCC2)SCCS(=O)(=O)O)cc1 (stereo not given) | 7.5% | -7.95% | 11.1% | 9.4% | 4.3% | 20% |
| Cc1ccc(S(=O)(=O)CCC#N)cc1 | 0.25% | 8.2% | -5.65% | -9.35% | -8.2% | -11.7% |
| CC(C)(C)c1ccncc1 | 8.45% | 16.1% | -16.4% | -10.2% | 5.15% | -4.65% |
| COc1cc(CC(C(=O)O)C(C)C(=O)c2ccc3c(c2)OCO3)cc(OC)c1OC (stereo not given) | -4.75% | 0.1% | -11.9% | -24.6% | -10.4% | -15.8% |
| O=S1(=O)c2ccccc2Nc2cc3ccccc3cc21 | 6.75% | 2.4% | 0.85% | -11.5% | -2.55% | 6.25% |
| Cc1ccc([N+](=O)[O-])cc1NC(=O)N(Cc1ccccc1)Cc1ccccc1 | 8.7% | 1.5% | 10.8% | 9.4% | 17.3% | -0.05% |
| CC1=NCC23CC(=O)C4C(CCC5(C)CC(O)CCC45C)C2CCC13 (stereo not given) | 0.85% | -0.95% | 7.6% | -36.6% | 20.4% | 1.9% |
| CC1(C)N=C(N)N=C(N)N1CCCOc1ccc(N)cc1 | 33.2% | -4.65% | 11.8% | 5.2% | -3.55% | 1.1% |
| CCOc1ccc2nc(NC(=O)C(=O)C(c3cnc4ccccc4n3)[N+](=O)[O-])sc2c1 (stereo not given) | 23.6% | -13.4% | 24.4% | 8.95% | -22.4% | 13.8% |
| O=C(OCc1ccccc1)ON1C(=O)C2C3C=CC(C3)C2C1=O (stereo not given) | -26.4% | -54.2% | 12.5% | -9.1% | -19% | 5.05% |
| Cn1cnc([N+](=O)[O-])c1Sc1ncc[nH]1 | 1.3% | 3.1% | -3.05% | 16.4% | 9.7% | 2.8% |
| OCC12c3ccccc3C3c4ccccc4C1C32 (stereo not given) | 10.2% | -17.4% | -4.05% | -31.1% | -18.9% | 0.95% |
| COc1cc(O)c(C(C)=O)c(O)c1 | 9.55% | 16.2% | 9.5% | 16.8% | 29.2% | 18.5% |
| CCCC1SCC(=O)N1c1nncs1 (stereo not given) | 6.5% | 3.5% | -23.2% | -29.1% | -8% | -30.6% |
| O=c1c2ccccc2c(=O)c2c1c1c(=O)c3ccccc3c(=O)c1c1c(=O)c3ccccc3c(=O)c21 | 22.2% | 9.65% | 30.2% | 29.6% | 0.5% | 22.4% |
| NC(=S)Nc1ccc(-c2ccccc2)cc1 | 17.4% | 25.9% | 49.1% | -1.65% | 22.8% | 40.3% |
| O=C(NC1(Sc2ccccc2)CC1)c1ccc(Cl)cc1 | 17.8% | 6.8% | 8.9% | 20.6% | 13.8% | 18.9% |

| Compound | growth inhibition [1] | growth inhibition [2] | growth inhibition [3] | growth inhibition [4] | growth inhibition [5] | growth inhibition [6] |
| --- | --- | --- | --- | --- | --- | --- |
| O=C(Cc1ccccc1)NCc1ccco1 | -3.25% | 8.55% | -11.6% | -10.9% | -7.45% | 7.3% |
| Cc1ccc(N2CC(=O)N3CCCC(C)N3C(=O)C2)cc1 (stereo not given) | 26% | 8.85% | 14.8% | 15.8% | 7.05% | 10.4% |
| CCCCN(Cc1ccccc1)C(=S)Nc1ccccc1 | 17.4% | 47.8% | 64.4% | 1.85% | 63.5% | 67.3% |
| CC(=O)CC(=O)N1CCc2ccccc21 | 3.8% | -14.9% | 3.8% | 2.55% | -19.6% | 1.1% |
| COc1ccc(CCNCC(O)CSc2ccc(Cl)cc2)cc1OC (stereo not given) | 74.8% (active) | 20.4% | 73% (active) | 27.9% | 22% | 30.6% |
| CCOP(=O)(OCC)C(C)(CC)N/C(=N/C(NC(C)=O)(C(F)(F)F)C(F)(F)F)NC1=NC(C(F)(F)F)(C(F)(F)F)N=C(C(F)(F)F)O1 (stereo not given) | 1.65% | 4.65% | -26.8% | 5.3% | -3.1% | -34.1% |
| CC(=O)OC1CCC(C(C)(C)C)CC1 (stereo not given) | -12.8% | -41% | -19.2% | 2.5% | -28.2% | -15.8% |
| COCCOC(=O)c1ccc(C)cc1 | 9.8% | 17.8% | 10.6% | 14.8% | 12.1% | 8.1% |
| Nn1c(N=Nc2c(O)[nH]c3ccccc23)n[nH]c1=S | 45.9% | 5.5% | 57% | 15.9% | 6.35% | 23.9% |
| C(#Cc1ccccc1)COc1ccccc1 | 9.9% | 11.9% | -15.1% | 1.5% | 17.1% | -5.25% |
| O=C(O)C1(O)CCCCC1 | -4.85% and 6.9% | -2.45% and 9% | -7.35% and -1.65% | -21.2% and 16.4% | -7.2% and 19.6% | 6.65% and -7.05% |
| Cc1[nH]c(=O)cc2c1[nH]c1ccccc12 | -0.4% | -6.7% | -0.15% | -44.2% | 1.3% | -1.05% |
| N#CCCOc1ccc(N)cc1 | 0.55% | -5.2% | 7.15% | 3.75% | 8.65% | 17.6% |
| O=C(O)c1ccc(C(=O)NCCCN(CCCCN(CCCNC(=O)c2ccc(C(=O)O)c(O)c2O)C(=O)c2ccc(C(=O)O)c(O)c2O)C(=O)c2ccc(C(=O)O)c(O)c2O)c(O)c1O | 11.2% | 16.1% | 20.3% | -31.3% | 0.35% | 24.9% |
| COc1ccc2[nH]c3c(=O)[nH]ncc3c2c1 | -1.9% | -0.95% | -7.5% | -3.05% | 9.8% | 9.05% |
| COc1cc(C(C)=O)ccc1OCOc1ccc(C(C)=O)cc1OC | -4.65% | -23.6% | -3.7% | -43% | 5.95% | -5.55% |
| CC1(C)OC2OC3C(O)C(=O)OC3C2O1 (stereo not given) | -36.8% | -16.9% | -19.2% | -20% | -2.6% | -7.1% |
| CCOC(=O)CN=C1Nc2ccccc2C(=O)N2CSCC12 (stereo not given) | -18% | -44.7% | -28.6% | -16.4% | -54.5% | -16.8% |
| O=[N+]([O-])c1nccn1CC1OC(n2ccnc2[N+](=O)[O-])C(O)C(O)C1O (stereo not given) | 0.3% | 2.6% | -2.95% | 5.9% | 25.3% | 6.25% |
| Cc1ccc(S(=O)(=O)Nc2ccccc2-c2nc3ccc(C)cc3c(=O)o2)cc1 | -5.35% | -24.7% | -7.8% | 2.9% | -7.55% | -13.7% |
